# Only some compounds are listed: those with a hit (about 1.4% of all), similar ones and a draw of the others.
# Tb PYK inh – blocks Trypanosoma brucei pyruvate kinase; TbPYK enzyme, Kinase-Glo Plus ATP luminescence, 45 min; Potency, µM (highest dose often 76.8 µM), inactives show at the highest dose activity, negative = inhibition, usual class: inhibitors; hit rate 0.12% among 410,000; AID 624173; note: potency is the fitted concentration of half-maximal effect; % is set by controls: 0 for no effect and ±100 for the full control effect; nearly all actives have a fitted effect of over 50% in size
#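 Luminescence from Kinase-Glo Plus, added after a 45-minute room-temperature reaction, served as the end-point read-out. The enzyme and substrate were preincubated with compound before ADP (130 uM final) initiated turnover. Concentration-effect curves came from normalized qHTS data.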
# LmPK inh – inhibitors of Leishmania mexicana pyruvate kinase | purified LmPK, Kinase-Glo ATP luminescence, 1 h | Q27686 | hit rate 0.37% among 290,000 | Potency, µM (doses to about 57.5 µM), for inactives: top-dose activity change, negative = inhibition, usual class: inhibitors | AID 1721; note: potency is the fitted concentration of half-maximal effect; % is set by controls: 0 for no effect and ±100 for the full control effect
# Target sequence (Q27686 whole entry, looked up): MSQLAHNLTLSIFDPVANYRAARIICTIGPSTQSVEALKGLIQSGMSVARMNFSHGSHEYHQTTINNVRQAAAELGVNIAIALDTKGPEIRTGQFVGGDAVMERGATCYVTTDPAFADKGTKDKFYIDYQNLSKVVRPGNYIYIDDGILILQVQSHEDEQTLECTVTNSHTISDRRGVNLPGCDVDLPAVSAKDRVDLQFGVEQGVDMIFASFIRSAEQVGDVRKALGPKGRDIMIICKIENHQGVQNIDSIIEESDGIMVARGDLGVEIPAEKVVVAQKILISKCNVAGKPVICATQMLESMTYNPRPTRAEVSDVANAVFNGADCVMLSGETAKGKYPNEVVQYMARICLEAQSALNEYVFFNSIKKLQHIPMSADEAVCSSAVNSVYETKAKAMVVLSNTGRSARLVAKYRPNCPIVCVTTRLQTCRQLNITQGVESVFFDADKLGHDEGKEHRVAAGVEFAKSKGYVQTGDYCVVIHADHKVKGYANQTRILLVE
#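 Screened at intermediate enzyme activity to detect both inhibitors and activators: LmPK at 0.1 nM, with a 0.5 nM enzyme column as activation reference. PEP 0.5 mM, ADP 0.1 mM; ATP detected by luminescence after 1 h.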
# AmpC no deterg – AmpC beta-lactamase inhibition without detergent. P00811. AmpC nitrocefin hydrolysis, absorbance 480 nm, 0.0001% Triton. Potency, µM (series often up to 57.1 µM), inactives show at the top dose activity change, negative = inhibition, actives largely listed as inhibitors. hit rate 0.52% among 330,000;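 note: potency is the fitted concentration of half-maximal effect; plate controls were no compound for no effect and no enzyme for full effect; nearly all actives have a fitted effect of over 20% in size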
#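 AmpC (5.3 nM in the dispensed reagent) in 20 mM phosphate pH 7.0 with 0.01% (detergent screen) or 0.0001% Triton X-100 was preincubated with compounds for 15 min at room temperature. Nitrocefin was then added from an 800 uM solution, and hydrolysis was followed at 480 nm.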
# FBPA Giardia inh – inhibitors of Giardia lamblia fructose-1,6-bisphosphate aldolase | A8B2U2 | purified Giardia FBPA | hit rate 0.71% among 290,000 | Potency, µM (titrated, usually from 59.6 µM), for the others: top-dose activity, negative = inhibition, actives largely listed as inhibitors; note: potency is the fitted concentration of half-maximal effect; % is set by controls: 0 for no effect and ±100 for the full control effect; nearly all actives have a fitted effect of over 55% in size
#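 Giardia FBPA (40 nM reagent) was preincubated 10 min at RT with compound (up to 57.5 uM final), then substrate plus GAPDH/TPI/NAD/arsenate coupling system with diaphorase/resazurin was added; resorufin fluorescence (525/598 nm) was read after 20 min.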
# RE007 growth inh – less growth of the S. pombe RE007 Vpr strain; AID 651644; S. pombe RE007 Vpr strain, BacTiter-Glo ATP luminescence, 24 h; Potency, µM (top dose mostly 92.2 µM), inactives show at the top dose activity change, negative = less growth, usual class: inhibitors; hit rate 0.21% among 360,000; active = well fitted falling curve with a large enough effect; inconclusive = small, poorly fitted or top-dose-only effect; inactive = no such curve, though single readings can be large or run the other way; note: potency is the fitted concentration of half-maximal effect; % is set by controls: 0 for no effect and ±100 for the full control effect; nearly all actives have a fitted effect of over 50% in size
#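 Fission yeast RE007 carrying one integrated HIV-1 vpr copy, seeded at OD 0.01 in PMG+AL medium with 23 nL pinned compound. Grown 24 h at 30 degrees; viability read by BacTiter-Glo luminescence after 5 min.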
# AmpC detergent – AmpC beta-lactamase inhibition with detergent present. P00811. AmpC hydrolysis of nitrocefin, absorbance 480 nm, 0.01% Triton. Potency, µM (titrated, usually from 114 µM), for the others: at the highest dose activity change, negative = inhibition, hits mostly inhibitors. hit rate 0.041% among 370,000. AID 485294;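 note: potency is the fitted concentration of half-maximal effect; 0% = no-compound wells and -100% = no-enzyme wells; nearly all actives have a fitted effect of over 25% in size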
#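 AmpC (5.3 nM in the dispensed reagent) in 20 mM phosphate pH 7.0 with 0.01% (detergent screen) or 0.0001% Triton X-100 was preincubated with compounds for 15 min at room temperature. Nitrocefin was then added from an 800 uM solution, and hydrolysis was followed at 480 nm.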
# LmPK inh confirm – Confirms inhibition of Leishmania mexicana pyruvate kinase. purified LmPK, Kinase-Glo ATP luminescence, 1 h. hit rate 40% among 150. Potency, µM (series often up to 57.5 µM), without a hit: at the top dose activity change, negative = inhibition, most hits filed as inhibitors. AID 2559. shares compounds with LmPK inh;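 active = compounds giving a full or partial concentration-response curve, as inhibitors or activators; inconclusive = weak, top-dose-only or unclear curve responses; inactive = no response at any tested dose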
# An asterisk follows results filed as active; ? = inconclusive; · = no result given; [ ] = remark or other dose. Unless noted, calls come from the whole dose curve; as a rule, active = well fitted curve in the direction sought with a large enough effect; inconclusive = small, poorly fitted or top-dose-only effect, or another doubt; inactive = no such curve, though single readings can be large; an effect the other way counts as inactive or inconclusive.
SMILES,Tb PYK inh,LmPK inh,AmpC no deterg,FBPA Giardia inh,RE007 growth inh,AmpC detergent,others
Cn1nnc(NC(=S)NC(=O)c2cccc3ccccc23)n1,-8%,-4%,-34%,·,-3%,-3%,
Cc1ccc(C(=O)CNc2cccc([N+](=O)[O-])c2)cc1,8%,8%,-25%,1%,-9%,2%,
Cc1ccc(C)c(/C(O)=C2/C(=O)C(=O)N(CCN3CCOCC3)C2c2ccco2)c1 (stereo not drawn),4%,2%,132%,-13%,-4%,10%,LmPK inh confirm=10%
Cc1ccc(C(=O)NNC(=O)CSc2nnc(-c3ccncc3)n2-c2ccc(C)cc2)cc1,·,-23%,0%,1%,·,-3%,LmPK inh confirm=3%
Cc1cccc(NC(=O)C(Cc2ccccc2)n2cccc2)c1C (stereo not drawn),-7%,·,·,·,·,14%,
O=C(Nc1cccc(O)c1)C(=O)Nc1ccccn1,?,7.9µM*,-15%,-10%,?,7%,LmPK inh confirm=21µM*
Cc1cccc(N(C)c2nc3ccccc3c3nnc(C)n23)c1,-7%[15.4 µM],·,·,·,·,23%,
CC(=O)Nc1ccc(C(=O)NNC(=O)CCc2ccccc2)cc1,-7%,-4%,-12%,6%,-11%,-14%,LmPK inh confirm=4%
Cn1c(-c2ccc(Br)cc2)cnc1NCc1cccnc1,5%,-3%,-18%,·,-4%,-10%,LmPK inh confirm=4%
CCOC(=O)c1ccccc1N/C=C/C(=O)c1cccs1,-8%,-14%,-15%,-4%,-9%,3%,
Cc1oc(-c2ccccc2)nc1CSc1nnc(C)n2c1cc1sccc12,0%,·,·,·,·,-5%,
O=S(c1ccccc1O)S(=O)c1ccccc1O (stereo not drawn),4.5µM*,·,·,·,35µM*,·,
CCOC(=O)C(C(C)=O)c1c(Br)c(O)c(O)c2c(C(=O)c3ccc(C)cc3)coc12 (stereo not drawn),-18%,5.6µM*,-46%,?,-7%,-6%,LmPK inh confirm=-7%
CCCc1cc(=O)[nH]c2nnc(SCC(=O)Nc3ccc(NC(C)=O)cc3)n12,0%,·,-1%,·,-11%,-12%,
COc1cc(NCc2ccc3nc(N)nc(N)c3c2C)cc(OC)c1OC,-7%,·,·,5.6µM*,·,·,
CC(=O)C1=C(C)NC(SCC(=O)c2ccc(F)cc2)=C(C#N)C1CC(C)C (stereo not drawn),14µM*,23%,-13%,-18%,-15%,?,
CCNC(=O)Cc1ccc(NS(=O)(=O)c2ccc(F)cc2)cc1,-2%,3%,-44%,3%,-1%,-6%,
CCN(Cc1ccncc1)Cc1cn(C)nc1-c1ccc(Oc2ccccc2)cc1,4%,2%,215%,-5%,1%,6%,LmPK inh confirm=-2%
COc1cc(N)c(Cl)cc1C(=O)OCC(=O)Nc1cccnc1Cl,-5%,·,35µM*,·,-3%,?,
CCc1ccc(CN(Cc2cn[nH]c2-c2ccc(OC)cc2)C(=O)Nc2cc(Cl)ccc2OC)cc1,2%,·,·,·,·,7%,
O=C(NNS(=O)(=O)c1cccc(Cl)c1)c1cc(-c2ccc(F)cc2)nc2ccccc12,8%,3%,13µM*,11%,2%,-9%,
Cn1cc(CN(Cc2ccccc2)C[C@@H]2CCC(=O)N2)c(-c2ccccc2F)n1,-2%,-1%,190%,-4%,-2%,1%,LmPK inh confirm=6%
Cc1ccc(N/N=C(\C#N)C(N)=S)c(C)c1,?,2%,3.5µM*,-10%,4%,1%,
Fc1ccc(-c2nc3n(n2)Cc2ccccc2-3)cc1,-11%,3.5µM*,-12%,-21%,?,-5%,LmPK inh confirm=?
CC1COc2ccccc2C1=O (stereo not drawn),·,·,·,3%,·,·,
SMILES,Tb PYK inh,LmPK inh,AmpC no deterg,FBPA Giardia inh,RE007 growth inh,AmpC detergent,others
COc1ccc(-c2cc3nc(C)cc(N)n3n2)cc1,22µM*,3.5µM*,-22%,-6%,16µM*,-1%,LmPK inh confirm=5.8µM*
CN(Cc1ccon1)Cc1cn(C)nc1-c1cccc(Cl)c1,3%,13µM*,-11%,?,-22%,9%,LmPK inh confirm=-7%
Fc1ccc(Nc2ncnc3onc(-c4cccc(Cl)c4)c23)c(F)c1,2%,·,·,·,·,-3%,
CCOc1ccc(-c2oc3cc(Cl)ccc3c(=O)c2O)cc1OC,-9%,·,·,·,·,5%,
CCC(NC(C)C)C(O)c1ccc(O)c(O)c1 (stereo not drawn),-7%,-16%,-24%,2.8µM*,7%[18.4 µM],-11%,
COC(=O)c1sc(NC(=O)c2ccc(C)o2)nc1C,-16%,?,-20%,7%,-20%,-1%,
COc1ccc(C(=O)CCN2CCc3cc(OC)c(OC)cc3C2)cc1,-9%,0%,-23%,-5%,25µM*,?,
Cc1ccc(C(=O)N2c3ccccc3CC2C)o1 (stereo not drawn),-19%,6.3µM*,-12%,2%,?,-4%,LmPK inh confirm=?
CCN(c1ccccc1)S(=O)(=O)c1ccc(Cl)c(NC(=O)COC(=O)c2cc(O)c3ccccc3c2O)c1,·,-4%,4µM*,5µM*,·,-3%,
COc1ccc(-n2nnnc2SCC(=O)N2CCOCC2)cc1,0%,3%,0.89µM*,1%,6%,?,
O=C(Nc1nnc(-c2ccc3c(c2)CCCC3)o1)c1c(F)cccc1F,-5%,-13%,-34%,7%,-3%,-1%,
O=C(COC(=O)CCC(=O)c1ccc(F)cc1)Nc1ccc(F)cc1F,0%,2.2µM*,11%,2%,-1%,3%,LmPK inh confirm=-8%
COc1ccc(OC)c2[nH]c(=O)c(CCNS(=O)(=O)c3ccc(C)cc3)cc12,3%,2%,77%,?,3%,-1%,LmPK inh confirm=5%
O=C(O)c1ccc(-n2c(-c3ccc(Br)cc3)n[nH]c2=S)cc1,?,7.1µM*,-13%,1%,1%,-3%,
CCc1noc(-c2ccc(N3CCC(C)CC3)c([N+](=O)[O-])c2)n1,-16%,·,·,·,·,-3%,
N#CCc1ccc(C(=O)c2ccccc2F)s1,2%,6%,0.79µM*,3%,-12%,-3%,
O=C1C(=O)c2c(C(=O)c3ccccc3)coc2-c2ccccc21,-4%,2%,-35%,3.2µM*,11µM*,0%,

# From PubChem BioAssay
